Several values for one entry are separate records, joined by “and”; a condition that tells them apart may be missing. Equal entries are not always repeated. Unmarked numbers belong to inactive results. Results filed as inconclusive are left out. Activity calls are given as the source filed them.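 The calls were made as follows, unless noted: active = compounds whose dose series gives a full or clear partial fitted curve of increased nuclear translocation; inconclusive = weak partial curve or effect only at the top dose; inactive = no dose-dependent translocation response.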
Columns and labels:
[1] = target: Glucocorticoid receptor (Homo sapiens) (UniProt P04150); assay: GR-GFP Redistribution (AID 450); conditions: U2OS GR-GFP nuclear translocation, laser cytometry, 2 h; also: potency is read from the fitted curve at half-maximal effect
[2] = target: Glucocorticoid receptor (Homo sapiens) (UniProt P04150); assay: GR-EFC Redistribution (AID 451; calls by dose curve; also: potency is read from the fitted curve at half-maximal effect); conditions: CHO-K1 GR-EFC translocation, beta-gal luminescence, 2 h
In short: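 Translocation of GR-ED fusion to nuclear EA restores b-gal, read by luminescence after 1 h room-temperature detection. Engineered CHO-K1 biosensor cells, 1,000/well, exposed 2 h at 37 C to titrations up to 46 uM final.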

[3] = target: Mitogen-activated protein kinase 10 (Mus musculus) (UniProt Q61831); assay: JNK3 AlphaScreen Assay (AID 530; active = well fitted curve in either direction with a large enough effect, not every such curve was filed as active;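 also: kinase came from lysate of stimulated human HepG2 cells; signal reports phosphorylation of biotinylated GST-cJun 1-79 at Ser73 with 10 µM ATP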); conditions: JNK3 lysate, c-Jun phosphorylation; series mostly up to 57.1 µM
In short: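 Compound titrations were preincubated 15 minutes at room temperature with substrate, antibody and pre-activated JNK3-containing HepG2 lysate. Reactions were started with 10 uM ATP and stopped with EDTA-containing bead buffer for AlphaScreen detection.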

Glucocorticoid receptor (Homo sapiens), sequence (P04150 whole entry, looked up, the tested form may be a part): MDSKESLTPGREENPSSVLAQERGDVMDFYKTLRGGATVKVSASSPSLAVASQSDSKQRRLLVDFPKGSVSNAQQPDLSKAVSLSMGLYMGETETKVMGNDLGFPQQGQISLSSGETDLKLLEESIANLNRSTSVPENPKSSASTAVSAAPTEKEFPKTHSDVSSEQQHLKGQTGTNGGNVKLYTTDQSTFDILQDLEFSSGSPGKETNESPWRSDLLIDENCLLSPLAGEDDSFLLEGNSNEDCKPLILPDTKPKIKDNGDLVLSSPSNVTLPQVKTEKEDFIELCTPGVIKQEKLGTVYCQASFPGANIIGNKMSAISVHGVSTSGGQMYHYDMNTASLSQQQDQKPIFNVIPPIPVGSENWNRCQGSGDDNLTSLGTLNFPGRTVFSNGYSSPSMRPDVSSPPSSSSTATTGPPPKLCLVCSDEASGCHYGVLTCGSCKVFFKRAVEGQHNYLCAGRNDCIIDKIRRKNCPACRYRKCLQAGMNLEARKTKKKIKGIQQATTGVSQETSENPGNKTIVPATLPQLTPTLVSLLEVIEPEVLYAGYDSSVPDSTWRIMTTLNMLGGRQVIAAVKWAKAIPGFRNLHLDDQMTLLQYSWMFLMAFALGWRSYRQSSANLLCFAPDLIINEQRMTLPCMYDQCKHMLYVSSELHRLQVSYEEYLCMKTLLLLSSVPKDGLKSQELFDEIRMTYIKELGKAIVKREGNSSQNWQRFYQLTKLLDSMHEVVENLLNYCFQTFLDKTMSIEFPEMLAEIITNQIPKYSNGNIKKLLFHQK

| SMILES | Potency [1] | Potency [2] | outcome [3] |
| --- | --- | --- | --- |
| CN(C(=O)C(Cl)Cl)c1ccc(OC(=O)c2ccco2)cc1 | > 20.6 µM | > 20.6 µM | inactive |
| CC(=O)Nc1c(I)c(NC(C)=O)c(I)c(C(=O)O)c1I | > 20.6 µM |  |  |
| CCN(CC)CCOc1ccc(/C(=C(\Cl)c2ccccc2)c2ccccc2)cc1 | > 20.6 µM | > 20.6 µM | inactive |
| O=C(CCCCC(=O)Nc1c(I)cc(I)c(C(=O)O)c1I)Nc1c(I)cc(I)c(C(=O)O)c1I | > 20.6 µM | > 20.6 µM | inactive |
| C[C@]12CCC(=O)C=C1CC[C@@H]1[C@@H]2[C@@H](O)C[C@@]2(C)[C@H]1CC[C@]2(O)C(=O)COC(=O)CCC(=O)O | 44.2 nM (active) and 599 nM (active) |  |  |
| Cn1cnc2c(NCc3ccccc3)nc(NCCO)nc21 | > 46 µM | > 46 µM |  |
| O=C1NC(c2cccc([N+](=O)[O-])c2)=CCN1c1ccccc1O | > 46 µM | > 46 µM | inactive |
| O=C(O)c1ccccc1S | > 20.6 µM |  |  |
| CC(C)N(CCC(=O)c1ccc2ccccc2c1)Cc1ccccc1 | > 46 µM | > 46 µM | inactive |
| COc1ccccc1N1CCN(CCN2C(=O)CC3(CCCC3)CC2=O)CC1 | > 46 µM | > 46 µM | inactive |
| Brc1ccc([C@H]2CN3CCSC3=N2)cc1 | > 46 µM | > 46 µM | inactive |

Reference: PubChem BioAssay (NCATS)
